In PubChem BioAssay (NCI) one finds growth data, which are given here for 4 compounds.

SMILES strings stand for the structures. Compounds without any hit were thinned out: in the full panel of roughly 83,000, 20% have a hit.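 How to read the values: 0–100, growth inhibition (40 = 60% inhibited); 0, no net growth; -100 to 0, cell death (-40 = 40% of starting cells died; -100 = all dead).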 Active and inactive are the calls of the source. Rule for the calls: active = growth percent below 10; inactive = the rest.

Among the test systems are DU-145 prostate; K-562 leukemia; MALME-3M melanoma; MDA-MB-231 breast; RXF 393 renal; SF-268 CNS; SF-295 CNS; SF-539 CNS; UACC-257 melanoma; M14 melanoma; HCT-15 colon; HT29 colon; SNB-75 CNS; SNB-19 CNS; U251 CNS; PC-3 prostate; SK-MEL-5 melanoma; UACC-62 melanoma; LOX IMVI melanoma; SK-MEL-28 melanoma.
Holding throughout (assay): NCI-60 one-dose screen, 48 h (100 = growth as untreated, 0 = no growth, -100 = all killed)
Holding throughout (details): 10 µM unless noted

Take `COc1cc(-c2nc(SCCC(C)C)nc(Nc3ccc(S(N)(=O)=O)cc3)c2C#N)cc(OC)c1OC`: the growth with DU-145 prostate is 43.1% (inactive); in the assay on K-562 leukemia it was 7.52% (active); with MALME-3M melanoma it was 19.1% (inactive); in the assay with MDA-MB-231 breast it was 25.1% (inactive); in the assay on RXF 393 renal, 10.1% (inactive); in the assay on SF-268 CNS, 42.4% (inactive). The growth is 21.8% (inactive) with SF-295 CNS; 38.6% (inactive) in the assay on SF-539 CNS; 46% (inactive) with UACC-257 melanoma; 20.6% (inactive) in the assay on M14 melanoma; 14% (inactive) in the assay on HCT-15 colon; 2.83% (active) in the assay with HT29 colon. For the same compound, the growth is 47.6% (inactive) in the assay on SNB-75 CNS; 54.3% (inactive) with SNB-19 CNS; 31.5% (inactive) in the assay on U251 CNS; 9.42% (active) in the assay with PC-3 prostate; 37.4% (inactive) in the assay with SK-MEL-5 melanoma; 45.7% (inactive) with UACC-62 melanoma. The figures for the growth in the assay on LOX IMVI melanoma and in the assay on SK-MEL-28 melanoma were 5.65% (active) and 59.1% (inactive), respectively.

In the case of `CC(C)(C)c1cc(C(=O)Nc2cc3ccccc3cc2C(=O)NCCN)cc(C(C)(C)C)c1`, the growth in the assay on DU-145 prostate was -96.9% (active); in the assay on K-562 leukemia, -76.9% (active); with MALME-3M melanoma, -38.1% (active); in the assay on MDA-MB-231 breast it was -79.9% (active); in the assay on RXF 393 renal, -90.4% (active); in the assay with SF-268 CNS, -80.7% (active). The growth is -85.5% (active) in the assay with SF-295 CNS; -68.8% (active) in the assay with SF-539 CNS; -36.1% (active) with UACC-257 melanoma; -81.2% (active) in the assay on M14 melanoma; -83.4% (active) with HCT-15 colon; -79.6% (active) in the assay with HT29 colon. Also, the growth is -92.2% (active) in the assay with SNB-75 CNS; -69% (active) in the assay with SNB-19 CNS; -85.4% (active) in the assay on U251 CNS; -93% (active) in the assay with PC-3 prostate; -39.7% (active) with SK-MEL-5 melanoma; -69.4% (active) in the assay on UACC-62 melanoma. Besides, the values for the growth in the assay with LOX IMVI melanoma and with SK-MEL-28 melanoma were -89.9% (active) and -80.9% (active), respectively.

In the case of `O=[N+]([O-])c1cc(CCl)ccc1OCCBr`, the growth with DU-145 prostate was 95.7% (inactive); in the assay with K-562 leukemia, 115% (inactive); with MALME-3M melanoma it was 107% (inactive); in the assay on MDA-MB-231 breast, 108% (inactive); in the assay with RXF 393 renal, 110% (inactive); in the assay on SF-268 CNS, 101% (inactive). For the same compound, the growth in the assay with SF-295 CNS was 99.7% (inactive); in the assay on SF-539 CNS, 97.9% (inactive); in the assay on UACC-257 melanoma, 105% (inactive); in the assay with M14 melanoma, 98.3% (inactive); with HCT-15 colon, 91.1% (inactive); with HT29 colon, 96.7% (inactive). Besides, the growth is 86.6% (inactive) with SNB-75 CNS; 107% (inactive) in the assay on SNB-19 CNS; 101% (inactive) in the assay on U251 CNS; 98.1% (inactive) with PC-3 prostate; 98.6% (inactive) in the assay with SK-MEL-5 melanoma; 96.8% (inactive) with UACC-62 melanoma. The growth with LOX IMVI melanoma was 95% (inactive); with SK-MEL-28 melanoma it was 110% (inactive).

Turning to `CC(C)C1=NOC(=O)C1=Cc1cn(-c2ccccc2)nc1-c1ccc(Br)cc1`, the growth in the assay with DU-145 prostate was 92.9% (inactive); in the assay on K-562 leukemia it was 43.4% (inactive); in the assay on MALME-3M melanoma it was 87.7% (inactive); in the assay on MDA-MB-231 breast, 91.5% (inactive); with RXF 393 renal, 70.3% (inactive); in the assay on SF-268 CNS it was 102% (inactive). The growth with SF-295 CNS was 96.8% (inactive); in the assay on SF-539 CNS, 78.5% (inactive); in the assay on UACC-257 melanoma, 100% (inactive); in the assay with M14 melanoma, 76.6% (inactive); in the assay on HCT-15 colon it was 74.3% (inactive); in the assay with HT29 colon, 60.3% (inactive). In addition, the growth in the assay with SNB-75 CNS is 65.6% (inactive); in the assay with SNB-19 CNS, 90.3% (inactive); in the assay with U251 CNS, 73.7% (inactive); in the assay with PC-3 prostate, 82.3% (inactive); with SK-MEL-5 melanoma it was 97.2% (inactive); in the assay with UACC-62 melanoma, 76.1% (inactive). For the same compound, in the assay on SK-MEL-28 melanoma, the growth was 83.4% (inactive).
